Source: ChEMBL document CHEMBL4513135, “CO-ADD screening of IQOG CSIS (Spain) compounds”
“And” between values parts separate entries of the source, which are not always exact repeats. Equal entries are not always repeated. Potency and affinity values are given separately.

What was measured:
Staphylococcus aureus = settings: Concentration 32 ug.mL-1, ASSAY_TEST Inhibition of Bacterial Growth, detection method Absorption (OD600), MEDIA CAMHB, plate type 384well, NBS, CORNING #3640, time 18 hr
Escherichia coli = settings: Concentration 32 ug.mL-1, ASSAY_TEST Inhibition of Bacterial Growth, detection method Absorption (OD600), MEDIA CAMHB, plate type 384well, NBS, CORNING #3640, time 18 hr

Structure (SMILES)	Inhibition (Staphylococcus aureus) [%]	Inhibition (Escherichia coli) [%]	Inhibition (Staphylococcus aureus; 32 ug/mL)	Inhibition (Escherichia coli; 32 ug/mL)
COc1ccccc1C1C(C#N)=C(N)Oc2c1ccc1ccccc21 (stereo not drawn)	19.36	-9.01	–	–
CC1=C(C(=O)O[C@@H]2C[C@@]3(C)CC[C@H]2C3(C)C)C(c2ccccc2)C(C#N)=C(N)O1 (stereo partly drawn)	-12.42	16.17	–	–
C#CCNc1ncccn1	40.44	-0.02	–	–
CC(=O)C(=Cc1ccccc1)C(=O)O[C@H]1C[C@H](C)CC[C@H]1C(C)C	27.78	14.92	–	–
N#CC1=C(N)Oc2ccc3ccccc3c2C1	5.91	-5.32	–	–
NNC(=O)c1cc2ccccc2n1Cc1ccccc1	-21.85	-14.39	–	–
Cn1ccnc1C1C(C#N)=C(N)Oc2c1ccc1cccnc21 (stereo not drawn)	12.96	-14.85	–	–
C#CCN(C)Cc1cc2cc(OCc3ccccc3)ccc2n1C.O=C(O)C(=O)O	41.66	-11.51	–	–
N#CC1=C(N)Oc2ccc3ccccc3c2C1c1ccccc1 (stereo not drawn)	40.09	-6.38	–	–
CCOC(=O)c1cc2cc(O)ccc2n1C(=O)OC(C)(C)C	5.1	10.33	–	–
CCOC(=O)C1=C(C)NC(N)=C(C#N)C1c1ccc(OC)cc1 (stereo not drawn)	20.75	-7.34	–	–
O=C(NCc1ccccc1)c1cc2ccccc2[nH]1	5.56	8.05	–	–
COc1ccc(C2C(C#N)=C(N)Oc3c2ccc2ccccc32)cc1 (stereo not drawn)	21.39	-6.99	–	–
Cl.Nc1c2c(nc3c1C(c1ccccc1)c1c(ccc4ccccc14)O3)CCCC2 (stereo not drawn)	8.92	12.69	–	–
COC1(N)Oc2ccc3ccccc3c2C(c2ccccc2)C1(Br)C#N (stereo not drawn)	16.73	20.49	–	–
N#CC1=C(N)Oc2c(ccc3ccccc23)C1c1cccc([N+](=O)[O-])c1 (stereo not drawn)	17.39	-10.4	–	–
O=C(COc1ccc2ccccc2c1)N/N=C/c1c[nH]c2ccccc12	3.21	6.84	–	–
CN(C)c1nc(N)c(C#N)cc1C#N.Cl	–	–	-10.37% and 5.36%	-3.96% and -19.68%
COc1ccc2cc(C3C4=C(CC(C)(C)CC4=O)Oc4nc5c(c(N)c43)CCCC5)c(Cl)nc2c1 (stereo not drawn)	25.96	20.91	–	–
ClCCC1CCN(Cc2ccccc2)CC1	26.32	16.74	–	–
N#CC1=C(Cl)Oc2ccc3ccccc3c2C1c1ccccc1 (stereo not drawn)	24.96	12.43	–	–
COc1ccc(/C=C2/N=C(c3ccccc3)OC2=O)cc1OC	-19.31	-9.68	–	–
O=Cc1cc2ccccc2nc1Cl	19.39	16.87	–	–
COc1ccc(C=C2N=C(c3ccccc3)SC2=O)cc1	12.36	7.03	–	–
COc1nc2nc3c(c(N)c2cc1C#N)CCCC3	30.12	-3.63	–	–
OCc1cc2ccccc2[nH]1	39.41	-0.49	–	–
COc1ccc(C2c3ccc4ccccc4c3OC(=NBr)C2(Br)C#N)cc1OC (stereo not drawn)	21.78	-14.95	–	–
COc1ccc(C=C2N=C(c3ccccc3)OC2=O)cc1	12.56	14.02	–	–
C#CCN(C)c1cc(C)nc(C)n1	21.48	-8.55	–	–
